The source made the active and inactive calls. Calls follow the shape of the dose curve; as a rule, active = well fitted curve in the direction sought with a large enough effect; inconclusive = small, poorly fitted or top-dose-only effect, or effect the other way, or another doubt; inactive = no such curve, though single readings can be large or run the other way.

This experiment can be described thus: qHTS for Inhibitors of Cell Surface uPA Generation: Validation Assay (AID 493164).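 Also: RAW 264.7 macrophage cells exposed to compound for 18 h.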 Particulars: mouse cells, plasminogen activation; series mostly up to 38.3 µM. The method, boiled down: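 ATP-Lite luminescence read-out: ATP remains high when uPA activity-dependent LF translocation into the cytoplasm is blocked. RAW 264.7 cells, 18 h compound exposure at 37 C; 7-point titration, 2.45 nM to 38.3 uM final.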
For orientation: Quantitative high-throughput screening tests each substance at several concentrations.
As to `O=C(O)CCC(=O)N1CCCC1C(=O)O` (configuration not stated), the result was inactive. The result for `C=C(C)C1CC=C(C(=O)O)CC1` (configuration not stated) reads “inactive”; that for `NCC(O)C1CCCCCCC1` (configuration not stated), “inactive”. The result for `NC(=O)CNCCC(c1ccccc1)c1ccccc1` reads “inactive”; that for `COc1ccccc1N1CCN(CCCNc2c(C)c(=O)n(C)c(=O)n2C)CC1`, “inactive”. To `C[C@@]1(C2CCCC2)Cc2cc(OCC(=O)O)c(Cl)c(Cl)c2C1=O` belongs “inactive”. For the compound `N[C@@H](CS(=O)O)C(=O)O`, the outcome was inactive. In the case of `COC(=O)C(C)(N)Cc1ccc(O)cc1` (configuration not stated), the result was inactive. To `O=C(O)/C(=C/c1c(C(=O)O)[nH]c2cc(Cl)cc(Cl)c12)c1ccccc1` belongs “inactive”; to `Cn1c(=O)[nH]c2ncn(C)c2c1=O`, “inactive”. The result for `CCCCCCCCCCCCCCCCCCOC[C@H](COP(=O)([O-])OCC[N+](C)(C)C)OC` reads “inactive”; that for `O=C(O)/C=C/c1ccc(O)c(O)c1`, “inactive”. As to `N[C@@H](Cc1ccc(O)c(I)c1)C(=O)O`, the result was inactive. To `NC(=O)c1cc[n+](CC2=C(C(=O)O)N3C(=O)[C@@H](NC(=O)[C@@H](c4ccccc4)S(=O)(=O)[O-])[C@H]3SC2)cc1` belongs “inactive”; to `O=[N+]([O-])c1cccc2cn[nH]c12`, “inactive”; to `c1ccc2nc(C3=NCCN3)ccc2c1`, “inactive”. To `COc1ccccc1N1CCN(CCCCNC(=O)c2ccc3ccccc3c2)CC1` belongs “inactive”; to `O=c1onc2n1-c1cc(Br)ccc1OC2`, “inactive”. Turning to `CC(C)NC[C@H](O)COc1ccc(CC(N)=O)cc1`, the result was inactive. Take `NC(N)=NC(N)=Nc1ccccc1`: the result was inactive.

`C#CCn1c(=O)c2c(ncn2C)n(C)c1=O`: the call was inactive. The result for `O=C(OCCN1CCOCC1)C1(c2ccccc2)CCCCC1` reads “inactive”.

For the origin of these results see PubChem BioAssay (NCATS).
